Out of some 5,500 compounds screened, about 2,000 (36%) were called active. About 18% were inconclusive and are not listed. No stated cut-off is given here; in the data, active means normalized growth mostly below about 0.91 (no sharp cut-off); inconclusive means no clear call, values can overlap the other calls; inactive means mostly above about 0.92. The list shows a part of the results.
Test: chemical genetic growth profiling, strain panel (AID 1159580);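 further: tested at 20 µM; growth read once vehicle control cultures reached saturation at 30 °C; 1 = growth at the plate median or of vehicle wells; lower values mean less growth of the strain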
Conditions: growth OD
[1] = S. cerevisiae deletion strains, locus YHR030C, strain SLT2, active compounds read low
[2] = S. cerevisiae deletion strains, locus YJL187C, strain SWE1, active compounds read low
[3] = S. cerevisiae deletion strains, locus YAL013W, strain DEP1, active compounds read low
[4] = S. cerevisiae deletion strains, locus YAL040C, strain CLN3, active compounds read low
[5] = S. cerevisiae deletion strains, locus YCL061C, strain MRC1 (second series), active compounds read low
[6] = S. cerevisiae deletion strains, locus YDR363W, strain ESC2, active compounds read low
[7] = S. cerevisiae deletion strains, locus YER002W, strain NOP16, active compounds read low
[8] = S. cerevisiae deletion strains, locus YJR075W, strain HOC1, active compounds read low
[9] = S. cerevisiae deletion strains, locus YMR307W, strain GAS1, active compounds read low
[10] = S. cerevisiae deletion strains, locus YNL153C, strain GIM3, active compounds read low
[11] = S. cerevisiae deletion strains, locus YNL175C, strain NOP13, active compounds read low
[12] = S. cerevisiae deletion strains, locus YNL197C, strain WHI3, active compounds read low
[13] = S. cerevisiae deletion strains, locus YNL224C, strain SQS1, active compounds read low
[14] = S. cerevisiae deletion strains, locus YNL322C, strain KRE1, active compounds read low
[15] = S. cerevisiae deletion strains, locus YOR083W, strain WHI5 (second series), active compounds read low
[16] = S. cerevisiae deletion strains, locus YPL055C, strain LGE1, active compounds read low
[17] = S. cerevisiae deletion strains, locus YBR229C, strain ROT2, active compounds read low
[18] = S. cerevisiae deletion strains, locus YDL101C, strain DUN1, active compounds read low
[19] = S. cerevisiae deletion strains, locus YDR150W, strain NUM1, active compounds read low
[20] = S. cerevisiae deletion strains, locus YEL061C, strain CIN8, active compounds read low
[21] = S. cerevisiae deletion strains, locus YGR078C, strain PAC10, active compounds read low
[22] = S. cerevisiae deletion strains, locus YHR087W, strain rtc3, active compounds read low
[23] = S. cerevisiae deletion strains, locus YJR043C, strain POL32, active compounds read low
[24] = S. cerevisiae deletion strains, locus YLR039C, strain RIC1, active compounds read low
[25] = S. cerevisiae deletion strains, locus YLR058C, strain SHM2 (second series), active compounds read low
[26] = S. cerevisiae deletion strains, locus YLR085C, strain ARP6, active compounds read low
[27] = S. cerevisiae deletion strains, locus YLR262C, strain YPT6, active compounds read low
[28] = S. cerevisiae deletion strains, locus YML094W, strain GIM5, active compounds read low
[29] = S. cerevisiae deletion strains, locus YMR219W, strain ESC1, active compounds read low
[30] = S. cerevisiae deletion strains, locus YMR263W, strain SAP30, active compounds read low
[31] = S. cerevisiae deletion strains, locus YNL298W, strain CLA4 (second series), active compounds read low
[32] = S. cerevisiae deletion strains, locus YNR030W, strain Alg12, active compounds read low
[33] = S. cerevisiae deletion strains, locus YPL241C, strain CIN2, active compounds read low
[34] = S. cerevisiae deletion strains, locus YPR135W, strain CTF4, active compounds read low
[35] = S. cerevisiae deletion strains, locus YGR229C, strain SMI1, active compounds read low

Measured: normalized growth

C=CC[C@@H]1/C=C(\C)C[C@H](C)C[C@H](OC)[C@H]2O[C@@](O)(C(=O)C(=O)N3CCCC[C@H]3C(=O)O[C@H](/C(C)=C/[C@@H]3CC[C@@H](O)[C@H](OC)C3)[C@H](C)[C@@H](O)CC1=O)[C@H](C)C[C@@H]2OC
active: S. cerevisiae deletion strains, locus YAL021C, strain ccr4, active compounds read low 0.844 | S. cerevisiae deletion strains, locus YAL026C, strain drs2, active compounds read low 0.6 | S. cerevisiae deletion strains, locus YBL061C, strain skt5, active compounds read low 1.09 [resistant] | S. cerevisiae deletion strains, locus YBR171W, strain sec66, active compounds read low 1.14 [resistant] | S. cerevisiae deletion strains, locus YCL016C, strain dcc1, active compounds read low 0.896 | S. cerevisiae deletion strains, locus YDR069C, strain doa4, active compounds read low 0.829 | S. cerevisiae deletion strains, locus YDR137W, strain rgp1, active compounds read low 0.174 | S. cerevisiae deletion strains, locus YDR195W, strain ref2 0.773 | S. cerevisiae deletion strains, locus YDR392W, strain spt3, active compounds read low 0.55 | S. cerevisiae deletion strains, locus YER016W, strain bim1, active compounds read low 0.909 | S. cerevisiae deletion strains, locus YER155C, strain BEM2 (second series), active compounds read low 0.705 | S. cerevisiae deletion strains, locus YFR010W, strain ubp6, active compounds read low 0.877 | S. cerevisiae deletion strains, locus YGL173C, strain kem1, active compounds read low 0.848 | [1] 0.7 | S. cerevisiae deletion strains, locus YHR079C, strain IRE1, active compounds read low 0.719 | S. cerevisiae deletion strains, locus YJL095W, strain BCK1 (second series), active compounds read low 0.91 | S. cerevisiae deletion strains, locus YJL095W, strain BCK1, active compounds read low 0.754 | S. cerevisiae deletion strains, locus YJL129C, strain trk1, active compounds read low 0.845 | S. cerevisiae deletion strains, locus YJL164C, strain tpk1, active compounds read low 0.915 | S. cerevisiae deletion strains, locus YJR066W, strain TOR1, active compounds read low 0.746 | S. cerevisiae deletion strains, locus YLR113W, strain HOG1, active compounds read low 0.66 | S. cerevisiae deletion strains, locus YLR262C, strain YPT6 (second series), active compounds read low 0.137 | S. cerevisiae deletion strains, locus YLR320W, strain mms22, active compounds read low 0.734 | S. cerevisiae deletion strains, locus YLR342W, strain FKS1, active compounds read low 0.0809 | S. cerevisiae deletion strains, locus YMR125W, strain sto1, active compounds read low 0.844 | S. cerevisiae deletion strains, locus YMR205C, strain PFK2, active compounds read low 0.78 | S. cerevisiae deletion strains, locus YMR231W, strain pep5, active compounds read low 0.176 | S. cerevisiae deletion strains, locus YNL071W, strain lat1, active compounds read low 0.746 | S. cerevisiae deletion strains, locus YNL183C, strain NPR1, active compounds read low 0.781 | S. cerevisiae deletion strains, locus YOR001W, strain rrp6, active compounds read low 0.761 | S. cerevisiae deletion strains, locus YOR106W, strain vam3, active compounds read low 0.736 | S. cerevisiae deletion strains, locus YOR231W, strain MKK1, active compounds read low 0.7 | S. cerevisiae deletion strains, locus YOR270C, strain vph1, active compounds read low 0.514 | S. cerevisiae deletion strains, locus YPL051W, strain arl3, active compounds read low 0.67 | S. cerevisiae deletion strains, locus YPL106C, strain sse1, active compounds read low 0.72 | S. cerevisiae deletion strains, locus YPL256C, strain CLN2, active compounds read low 0.695
inactive: S. cerevisiae deletion strains, locus YAL030W, strain snc1, active compounds read low 1.02 | S. cerevisiae deletion strains, locus YBR009C, strain hhf1, active compounds read low 0.946 | S. cerevisiae deletion strains, locus YBR023C, strain chs3, active compounds read low 1 | S. cerevisiae deletion strains, locus YBR231C, strain swc5, active compounds read low 0.988 | S. cerevisiae deletion strains, locus YBR279W, strain paf1, active compounds read low 1.03 | S. cerevisiae deletion strains, locus YCL011C, strain gbp2, active compounds read low 0.988 | S. cerevisiae deletion strains, locus YCL069W, strain vba3, active compounds read low 1.02 | S. cerevisiae deletion strains, locus YCR088W, strain abp1, active compounds read low 0.995 | S. cerevisiae deletion strains, locus YDL005C, strain med2, active compounds read low 1.04 | S. cerevisiae deletion strains, locus YDL040C, strain nat1, active compounds read low 1.02 | S. cerevisiae deletion strains, locus YDR001C, strain nth1, active compounds read low 1.04 | S. cerevisiae deletion strains, locus YDR159W, strain sac3, active compounds read low 0.974 | S. cerevisiae deletion strains, locus YDR297W, strain sur2, active compounds read low 1.03 | S. cerevisiae deletion strains, locus YDR334W, strain swr1, active compounds read low 1.1 | S. cerevisiae deletion strains, locus YDR335W, strain msn5, active compounds read low 0.96 | S. cerevisiae deletion strains, locus YEL003W, strain gim4, active compounds read low 0.99 | S. cerevisiae deletion strains, locus YEL037C, strain rad23, active compounds read low 1.04 | S. cerevisiae deletion strains, locus YEL061C, strain CIN8 (second series), active compounds read low 1 | S. cerevisiae deletion strains, locus YER015W, strain faa2, active compounds read low 1.04 | S. cerevisiae deletion strains, locus YER111C, strain swi4, active compounds read low 1.02 | S. cerevisiae deletion strains, locus YGL167C, strain pmr1, active compounds read low 1.06 | S. cerevisiae deletion strains, locus YGL227W, strain vid30, active compounds read low 1.05 | S. cerevisiae deletion strains, locus YGL240W, strain doc1, active compounds read low 1.06 | S. cerevisiae deletion strains, locus YGL253W, strain hxk2, active compounds read low 0.983 | S. cerevisiae deletion strains, locus YHR013C, strain ard1, active compounds read low 0.912 | S. cerevisiae deletion strains, locus YHR027C, strain rpn1, active compounds read low 1.03 | S. cerevisiae deletion strains, locus YHR142W, strain chs7, active compounds read low 0.881 | S. cerevisiae deletion strains, locus YJL092W, strain hpr5, active compounds read low 1.02 | S. cerevisiae deletion strains, locus YJL115W, strain asf1, active compounds read low 1.05 | S. cerevisiae deletion strains, locus YJL154C, strain vps35, active compounds read low 1.04 | S. cerevisiae deletion strains, locus YJL166W, strain qcr8, active compounds read low 0.982 | [2] 1.03 | S. cerevisiae deletion strains, locus YKL160W, strain elf1, active compounds read low 0.956 | S. cerevisiae deletion strains, locus YKR026C, strain gcn3, active compounds read low 1.04 | S. cerevisiae deletion strains, locus YKR091W, strain srl3, active compounds read low 1.04 | S. cerevisiae deletion strains, locus YLL001W, strain dnm1, active compounds read low 0.932 | S. cerevisiae deletion strains, locus YLL026W, active compounds read low 1.02 | S. cerevisiae deletion strains, locus YLL041C, strain sdh2, active compounds read low 1.05 | S. cerevisiae deletion strains, locus YLR027C, strain aat2, active compounds read low 0.976 | S. cerevisiae deletion strains, locus YLR221C, strain rsa3, active compounds read low 0.922 | S. cerevisiae deletion strains, locus YLR258W, strain gsy2, active compounds read low 0.986 | S. cerevisiae deletion strains, locus YLR357W, strain rsc2, active compounds read low 0.949 | S. cerevisiae deletion strains, locus YLR370C, strain arc18, active compounds read low 0.936 | S. cerevisiae deletion strains, locus YLR384C, strain iki3, active compounds read low 1.05 | S. cerevisiae deletion strains, locus YML120C, strain ndi1, active compounds read low 0.965 | S. cerevisiae deletion strains, locus YMR058W, strain fet3, active compounds read low 0.995 | S. cerevisiae deletion strains, locus YMR129W, active compounds read low 1.04 | S. cerevisiae deletion strains, locus YNL209W, strain ssb2, active compounds read low 1.03 | S. cerevisiae deletion strains, locus YNL248C, strain rpa49, active compounds read low 1.03 | S. cerevisiae deletion strains, locus YNL322C, strain KRE1 (second series), active compounds read low 0.962 | S. cerevisiae deletion strains, locus YNR049C, strain mso1, active compounds read low 1.03 | S. cerevisiae deletion strains, locus YOR070C, strain gyp1, active compounds read low 0.944 | S. cerevisiae deletion strains, locus YOR080W, strain dia2, active compounds read low 1.05 | S. cerevisiae deletion strains, locus YOR083W, strain WHI5, active compounds read low 0.931 | S. cerevisiae deletion strains, locus YOR265W, strain rbl2, active compounds read low 1.05 | S. cerevisiae deletion strains, locus YOR290C, strain snf2, active compounds read low 0.894 | S. cerevisiae deletion strains, locus YPL078C, strain atp4, active compounds read low 0.951 | S. cerevisiae deletion strains, locus YPL240C, strain hsp82, active compounds read low 1.03

N[C@@H](Cn1ccc(=O)[nH]c1=O)C(=O)O
inactive: [3] 0.988 | [4] 1.06 | [5] 1 | [6] 1 | [7] 0.995 | [8] 0.97 | [9] 0.978 | S. cerevisiae deletion strains, locus YNL128W, strain TEP1, active compounds read low 1 | [10] 1.03 | [11] 0.995 | [12] 1 | [13] 1.01 | [14] 0.975 | [15] 1.01 | [16] 0.998

CCOC(=O)c1ccc(Oc2ncc(C(F)(F)F)cc2Cl)cc1
inactive: [3] 1.04 | [17] 0.995 | [18] 0.957 | [19] 1 | [20] 0.996 | [21] 0.993 | [1] 0.829 | [22] 0.987 | [23] 0.98 | [8] 0.917 | [24] 0.889 | [25] 0.975 | [26] 1.08 | [27] 0.862 | [28] 1.04 | [29] 0.992 | [30] 0.988 | [9] 0.68 | [10] 1.01 | [31] 0.985 | [14] 0.986 | [32] 0.974 | [16] 1.08 | [33] 0.862 | [34] 1.17

O=C(Cc1ccc(Cl)c(Cl)c1)N1CCCCC1CN1CCCC1 (stereo not drawn)
inactive: [4] 0.982 | [5] 1 | [19] 1.01 | [6] 1.01 | [7] 0.999 | [21] 1.01 | [35] 1.03 | [9] 0.999 | [10] 1.09 | [11] 1.02 | [12] 1.03 | [13] 0.999 | [14] 1.05 | [15] 1.05 | [16] 1.01

CCOC(=O)c1ccc(N2CC3CCCCN3C2c2ccc(Cl)c(Cl)c2)cc1 (stereo not drawn)
active: [27] 0.744
inactive: [3] 0.989 | [17] 0.974 | S. cerevisiae deletion strains, locus YCL061C, strain MRC1, active compounds read low 0.991 | [18] 1 | S. cerevisiae deletion strains, locus YDL134C, strain PPH21, active compounds read low 1.01 | [19] 0.992 | [20] 0.993 | [21] 0.992 | [35] 1 | [1] 0.971 | [22] 0.992 | [2] 0.982 | [23] 1.01 | [8] 0.998 | [24] 0.889 | [25] 0.997 | [26] 0.97 | [28] 0.972 | [29] 0.984 | [30] 0.976 | [10] 0.997 | [31] 1.02 | [14] 1 | [32] 0.997 | [16] 0.922 | [33] 0.987 | [34] 0.893 | S. cerevisiae strains, strain wild type, active compounds read low 1.01
